# CHX counter: affects cycloheximide protein synthesis inhibition readout, counter-screen; cell reporter, cycloheximide protein synthesis inhibition counterscreen; 300,000 tested, 12% active; max response, %; in the data active means max response mostly above about 13%, no sharp cut-off; inactive means mostly below about 14%; further: read at 38.3 µM for the half of the compounds with a filed dose; 0% is about no effect
# Shiga toxin inh: inhibitors of Shiga toxin in Vero cells; Vero cells, Shiga toxin protein synthesis inhibition reporter; 290,000 tested, 9.2% active; inhibition, % at 38.7 µM; in the data active means inhibition mostly above about 28%, no sharp cut-off; inactive means mostly below about 43%; further: 0% is about no effect
# AMA1-RON2 inh: AMA1-RON2 (P. falciparum) interaction inhibition; AlphaScreen AMA1-biotinylated RON2 peptide binding; Potency, µM (doses to about 58.2 µM), for the others: at the highest dose activity change, negative = inhibition, hits mostly inhibitors; 360,000 tested, 0.2% active; AID 720542;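 further: potency means the concentration at half of the fitted maximal effect; 0% = vehicle wells and -100% = peptide control; nearly all actives have a fitted effect of over 45% in size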
#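 AMA1 (3D7) with his tag at 25 nM final met compounds first, then biotinylated RON2 peptide at 25 nM; detection used donor plus acceptor beads, 10 µg/mL apiece, read by AlphaScreen after 30 min at room temperature.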
# Pf growth 96h: P. falciparum growth inhibition at 96 hour, primary screen for plastid delayed-death inhibitors | P. falciparum luciferase reporter growth, 96 h | Potency, µM (titrated, usually from 28.7 µM), for the others: at the highest dose activity change, negative = inhibition, hits mostly inhibitors | 320,000 tested, 6.9% active; further: potency means the concentration at half of the fitted maximal effect; on the % scale 0 is the no-effect control and ±100 the full control effect
#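 Two-generation exposure (96 h) targets delayed-death phenotype. Reporter parasites carrying integrated firefly luciferase, in red cells at 2% hematocrit and 0.05% parasitemia final, kept at 37 C, 5% CO2; luminescence loss indicates inhibition.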
# Pf growth 48h: P. falciparum growth inhibition at 48 hours (one generation). P. falciparum luciferase growth in erythrocytes, 48 h. Potency, µM (doses to about 28.7 µM), for the others: top-dose activity change, negative = inhibition, hits mostly inhibitors. 310,000 tested, 5.9% active. AID 504832; further: potency means the concentration at half of the fitted maximal effect; on the % scale 0 is the no-effect control and ±100 the full control effect
#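 Luciferase-expressing parasites in RBCs, 2% Hct / 0.1% parasitemia final; RPMI 1640 + 0.5% Albumax; 37 C, 5% CO2, one generation; luminescence read-out, lower signal = inhibition.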
# SARS PLP yeast: SARS-CoV PLP inhibition in yeast | S. cerevisiae expressing SARS-CoV PLpro, growth rescue | Potency, µM (series often up to 32.9 µM), inactives show at the highest dose activity, positive = growth rescue, usual class: activators | 330,000 tested, 0.19% active; calls by dose curve; further: potency means the concentration at half of the fitted maximal effect; 0% is about no effect; nearly all actives have a fitted effect of over 55% in size
# * hit, by the source's call; ? = inconclusive; · = no result given; + = active, no number; [ ] = dose if it differs, or a comment. Hits are enriched below; roughly 19% of the tested compounds scored in any of these assays. Unless noted, the call rests on the fitted dose curve; in most records, active means well fitted curve in the direction sought with a large enough effect; inconclusive means small, poorly fitted or top-dose-only effect, or another doubt; inactive means no such curve, though single readings can be large; an effect the other way counts as inactive or inconclusive.
SMILES,CHX counter,Shiga toxin inh,AMA1-RON2 inh,Pf growth 96h,Pf growth 48h,SARS PLP yeast
Cc1ccc([N+](=O)[O-])cc1NC(=O)CN(C(=O)c1ccccc1Cl)C1CCCCC1,-1,12,-2%,0%,?,6%
CC(NCCCSc1ccccc1)C(O)c1ccc(O)cc1 (stereo not drawn),·,·,-10%,·,·,·
Cc1ccc(OCc2nnc(-c3ccc(Cl)cc3)o2)cc1,·,·,34%,·,·,·
Cc1cc(NC(=O)CSc2nnc(COc3cccc(C)c3C)n2Cc2ccco2)no1,-1,-11,-3%,59%,22%,-3%
c1ccc(CN2CCN(c3nc4ccccc4c4ccccc34)CC2)cc1,2,-11,-8%,·,·,-22%
CC(=O)C1=C(O)C(=O)N(c2ccc(O)cc2)C1c1ccccc1Cl (stereo not drawn),-4,-4,-7%,?,8%,5%
O=C(N/N=C1/CCCc2ccccc21)C(c1ccccc1)c1ccccc1,1,61*,12%,?,?,2%
COc1ccc(Cc2nc(-c3ccc(Br)o3)no2)cc1OC,18*,52,-14%,?,·,-2%
COc1cc(/C=C2/SC(=S)N(Cc3ccccc3)C2=O)ccc1O,-1,35,-8%,?,?,-4%
NC(=O)c1ccsc1NC(=O)c1ccc2c(c1)CCCC2,51*,59*,-1%,105%,146%,-71%
Cc1cccc2sc(N(CCCN(C)C)C(=O)c3ccc(S(=O)(=O)N4CCc5ccccc5C4)cc3)nc12,18,15,-6%,?,9.3µM*,-4%
CC(O)c1nc2ccccc2n1Cc1nnc(-c2ccc(Cl)cc2)o1 (stereo not drawn),21*,28,-7%,-17%[5.75 µM],-15%,6%
O=C(O)c1ccc(NS(=O)(=O)c2cccc(C(=O)Nc3ccccc3[N+](=O)[O-])c2)cc1,6,-4,-3%,0%,4%,2%
COCc1c(C(=O)Nc2nc(C)cs2)oc2ccccc12,25*,44*,4%,43%,16%,-5%
CCOc1ccc(OCCCC(=O)Nc2cc(Cl)ccc2-n2cncn2)cc1,·,·,3%,-6%,-30%,3%
CN(Cc1ccc2nonc2c1)Cc1nc(CC2CC2)no1,-1,3,1%,2.3µM*,39%,0%
C#CCN(C(=O)c1ccc(OC)c(OC2CCN(C(C)C)CC2)c1)C1CCCCC1,2,-7,-5%,?,-18%,0%
O=C(NCCc1csc(-c2cccnc2)n1)c1ccc(Br)o1,4,-5,0%,8.3µM*,?,0%
Cc1cc2nc(C3CCN(CC4COc5ccccc5O4)CC3)[nH]c2cc1C (stereo not drawn),-1,12,-13%,6%,13µM*,1%
COCCCNC(=O)CCCn1c(=O)c2ccccc2n(CC(=O)Nc2c(C)cc(C)cc2C)c1=O,5,10,-21%,-2%,-22%,23%
CCN(CC1CCCO1)C(=O)CCc1nnc(CCc2ccc(OC)cc2)o1 (stereo not drawn),25*,48*,-7%,-10%,-18%,-3%
COc1ccc(NC(=O)C2CC(c3c(F)cccc3Cl)=NO2)cc1OC (stereo not drawn),21*,·,-4%,256%,-15%,1%
COc1ccc(N2CCN(c3ncnc4scc(-c5ccc(F)cc5)c34)CC2)cc1,11,-6,13µM*,12µM*,?,-9%
O=C(Nc1ccc(Cl)cn1)c1ccccc1[N+](=O)[O-],18*,45,-14%,?,45%,3%
CN(Cc1cccs1)C(=O)c1ccc(S(=O)(=O)N2CCCCC2)cc1,0,-8,8%,-7%,-16%,1%
SMILES,CHX counter,Shiga toxin inh,AMA1-RON2 inh,Pf growth 96h,Pf growth 48h,SARS PLP yeast
Cc1cc(C)cc(NS(=O)(=O)c2cccs2)c1,-5,-10,-22%,-16%,25%,-4%
COc1cc(OC)cc(C(=O)N[C@H](C(=O)OCC(N)=O)C(C)C)c1,-4,1,5%,-21%,-18%,-11%
Cc1ccc(N=Cc2sc(O)c3ccccc23)c(C)c1,34*,80*,-6%,24%,8%,-4%
O=C(NCc1nc2ccccc2[nH]1)C1=C[C@@H](c2ccc(C(F)(F)F)cc2)C[C@@H](OCc2ccc(CO)cc2)O1,·,·,39%,·,·,·
Fc1cccc(/C=N/Nc2ccc(Cl)nn2)c1,41*,47,26%,133%,-17%,-1%
OC[C@@H]1CN(CCN2CCOCC2)C[C@H](n2cnc3c(NC4CCCC4)ncnc32)O1,·,·,-2%,·,·,·
Cc1cc(C(=O)N/N=C/c2ccc3c(c2)OCO3)c2ccccc2n1,-2,-6,18%,67%,-12%,1%
Cn1nc(C(=O)OCC(=O)Nc2ccccc2[N+](=O)[O-])c2ccccc2c1=O,·,·,0%,?,-8%,0%
Clc1ccc(-c2csc(N/N=C\c3cccnc3)n2)cc1,28*,11,4%,37%,?,-27%
Cc1ccccc1-n1ncc2c([N+](=O)[O-])cc([N+](=O)[O-])cc21,-5,2,?,?,9.3µM*,-40%
COc1ccc(NC(=O)COc2cccc(C(F)(F)F)c2)cn1,·,·,-1%,0%,?,-4%
Cc1cc(C(=O)NC2CCCN(Cc3ccccc3F)C2)no1 (stereo not drawn),-5,-4,4%,?,-5%,-4%
COc1cc(C(=O)Nc2ccc3c(c2)OCCO3)ccc1OC(C)C,44*,+,3%,?,99%,-7%
Cc1sc2ncnc(NCC3(N4CCOCC4)CCCCC3)c2c1C,-5,6,-2%,1.9µM*,·,2%
CCOc1ccc(C(C(=O)Nc2ccc(F)cc2)N(C(=O)Cn2nnc3ccccc32)C2CC2)cc1 (stereo not drawn),8,3,-12%,4.7µM*,?,6%
O=C(NCCc1csc(-c2ccccc2)n1)c1ccc(Br)o1,-3,9,-2%,21%,-2%,-18%
Cc1ccc2nc(SCC(=O)Nc3cc(C)on3)[nH]c2c1,12,-7,-7%,13%,8%,11%
C=CCn1cc(C(=O)NCC2CCCO2)c(=O)c2cc(S(=O)(=O)N3CCCCCC3)ccc21 (stereo not drawn),-5,-14,-4%,4%,12µM*,0%
CCNS(=O)(=O)c1cccc(C(=O)c2c(C)cc3ccccn23)c1,1,-5,-11%[11.6 µM],-10%,-19%,16%
COc1ccc(NC(=O)C2Cc3ccccc3CN2C(=O)c2ccccc2)cn1 (stereo not drawn),7,22,15%,?,·,-8%
Cc1cccc(NC(=O)CCNS(=O)(=O)c2cc(Br)cnc2N)c1C,3,-2,14%,4%,17%,-1%
CCOC(=O)c1cnc2ccc(C)cc2c1NCCN1CCOCC1,6,-4,-6%,14%,12µM*,1%

# Screening data from PubChem BioAssay.
